High-throughput results deposited in PubChem BioAssay by National Center for Advancing Translational Sciences (NCATS).
NS1 function inh = inhibitors of influenza NS1 protein function; 0.4% of 270,000 active; Potency, µM (series often up to 46.1 µM); calls by dose curve; further: actives are rising curves; nearly all actives have a fitted effect of over 50% in size
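Read-out: OD600 growth recovery of NS1-expressing budding yeast. Cells grown overnight at 30C in -URA glucose medium, washed, resuspended and diluted 1:100 in 2% galactose assay medium, pH 6.0. Same strain lacking NS1 served as positive control.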
Pf growth 96h = inhibits malaria parasite growth, 96 h. P. falciparum luciferase reporter growth, 96 h. Potency, µM (top dose mostly 28.7 µM), usual class: inhibitors. 6.9% of 320,000 active. AID 504834
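Luminescence readout: decreased luciferase signal marks inhibited growth of reporter-expressing P. falciparum in infected red cells (2% hematocrit, 0.05% parasitemia final), exposed to compound two generations (96 h, 37 C, 5% CO2).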
Pf growth 48h = inhibits P. falciparum growth in the first generation, 48 h; AID 504832; 5.9% of 310,000 active; Potency, µM (doses to about 28.7 µM), usual class: inhibitors; P. falciparum luciferase growth in erythrocytes, 48 h
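Read-out is firefly luciferase luminescence from an integrated reporter in P. falciparum, so falling signal marks reduced parasite growth. Infected erythrocytes were at 2% hematocrit and 0.1% parasitemia (final) in Albumax-supplemented RPMI 1640.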
CHX counter = affects cycloheximide protein synthesis inhibition readout, counter-screen. cell reporter, cycloheximide protein synthesis inhibition counterscreen. max response, %. 12% of 300,000 active; in the data active means max response mostly above about 13%, no sharp cut-off; inactive means mostly below about 14%; further: read at 38.3 µM for the half of the compounds with a filed dose
Shiga toxin inh = Shiga toxin inhibition; inhibition, % at 38.7 µM; 9.2% of 290,000 active; Vero cells, Shiga toxin protein synthesis inhibition reporter; in the data active means inhibition mostly above about 28%, no sharp cut-off; inactive means mostly below about 43%
Large screens that a line does not name were inactive. Hits are enriched below; roughly 21% of the tested compounds scored in any of these assays. Unless noted, the call rests on the fitted dose curve; in most records, active means well fitted inhibition curve with a large enough effect; inconclusive means small, poorly fitted or top-dose-only effect, or another doubt; inactive means no such curve, though single readings can be large or run the other way.

Cn1c(=O)c2sccc2n2c(CCCC(=O)N3CCCCC3)nnc12	Pf growth 96h inconclusive
CC(=O)Nc1ccc(Cl)cc1C1COC(=O)C1=N (stereo unspecified)	none
CCCC[C@@H]1CNC(=S)N1CCc1cccc2ccccc12	Pf growth 96h inconclusive, Pf growth 48h inconclusive
CCCn1c(CN2CCN(C(=O)c3ccco3)CC2)nc2c1c(=O)n(C)c(=O)n2C	none
OCc1cn(-c2ccccc2)nc1-c1cc2ccccc2o1	CHX counter 55, Shiga toxin inh 100
O=C(c1ccccc1)c1ccc(N2CCCC2)cc1	Pf growth 96h inconclusive, CHX counter 23.5, Shiga toxin inh 53.1
Cc1nnc(OCc2nc3ccccc3n2C)c2ccccc12	CHX counter 33, Shiga toxin inh 68
Cc1ccc(CNC(=O)CCCc2c[nH]c3ccccc23)cc1	none
CC(=O)c1ccc(OCC(=O)OCC(=O)N(CC(C)C)c2c(N)n(Cc3ccccc3)c(=O)[nH]c2=O)cc1	none (no result: NS1 function inh, CHX counter, Shiga toxin inh)
COC(=O)c1ccc(CO/N=C/c2ccc(OC)cc2)o1	CHX counter 53, Shiga toxin inh 58 (no result: NS1 function inh)
c1ccc2c(c1)Cc1cc(CN3CCOCC3)ccc1-2	CHX counter 40.9, Shiga toxin inh 76.3 (no result: Pf growth 96h)
O=[N+]([O-])c1ccc(Sc2ccccc2)nc1	none
C(=C\c1nccc2c1[nH]c1ccccc12)/c1ccccc1	Pf growth 96h 2.62µM, Pf growth 48h 1.85µM, CHX counter 32.9, Shiga toxin inh 85.0
CCCc1ccc(C(=O)CN2C(=O)C(=O)N(C3CCCC3)C2=O)cc1	none (no result: NS1 function inh, CHX counter, Shiga toxin inh)
Cc1ccc[n+](CC(=O)Nc2ccc([N+](=O)[O-])cc2)c1	Pf growth 96h inconclusive, Pf growth 48h inconclusive (no result: Shiga toxin inh)
Cc1cc(NC(=O)CSCc2ccc([N+](=O)[O-])cc2)no1	none
Cc1cc(C)cc(C(=O)N2CC(C)OC(C)C2)c1 (stereo unspecified)	none (no result: Pf growth 48h)
Cc1cccc(Nc2nnc(SCC(=O)Nc3ccccc3[N+](=O)[O-])s2)c1C	Pf growth 96h inconclusive, Pf growth 48h inconclusive, CHX counter 27
CCOc1ccc(S(=O)(=O)N2CCC(C(=O)OCc3cccc(OC)c3OC)CC2)cc1	Pf growth 96h inconclusive, Pf growth 48h 9.28µM (no result: NS1 function inh, CHX counter, Shiga toxin inh)
COc1ccccc1CN1CC(C(=O)NCc2ccc(SC)cc2)CCC1=O (stereo unspecified)	Pf growth 96h inconclusive
O=C(c1cc2ccccc2cc1O)N1CCN(c2ccc([N+](=O)[O-])cc2)CC1	Pf growth 96h inconclusive, Pf growth 48h 6.57µM (no result: NS1 function inh, CHX counter, Shiga toxin inh)
COc1ccc(/C(O)=C2/C(=O)C(=O)N(Cc3cccnc3)C2c2ccccn2)cc1 (stereo unspecified)	CHX counter 23.7, Shiga toxin inh 61.1
CCc1cccc(N(C(=O)c2csnn2)C(C(=O)NC(C)(C)C)c2ccccn2)c1 (stereo unspecified)	none
CC(C)c1ccc(NC(=O)[C@H](NC(=O)[C@@H]2Cc3ccccc3CN2)c2ccccc2)cc1	Pf growth 96h inconclusive, Pf growth 48h inconclusive, CHX counter 33.9
O=[N+]([O-])c1ccc(Sc2n[nH]c(-c3ccccc3)n2)nc1	CHX counter 41
CCCCn1c(N)c(N(CC(C)C)C(=O)c2ccc(OCC3CCCO3)cc2)c(=O)[nH]c1=O (stereo unspecified)	none (no result: NS1 function inh, CHX counter, Shiga toxin inh)
c1ccc(-c2noc(C3CCCCC3)n2)nc1	CHX counter 32, Shiga toxin inh 66
Clc1ccc(-c2ccc(SCc3ccccn3)nn2)cc1	Pf growth 96h inconclusive, CHX counter 41.0, Shiga toxin inh 59.1
CS(=O)(=O)c1nc(S(=O)(=O)c2ccc(Cl)cc2)c(N2CCC(O)CC2)s1	none
O=C(O)c1ccc2c(c1)C(=O)N(NC(=O)c1ccccc1)C2=O	CHX counter 31, Shiga toxin inh 61
COc1cccc(Nc2ncnc3c2cnn3-c2cccc(C)c2)c1	CHX counter 27, Shiga toxin inh 78
Cc1nn(C)c(C)c1CN(C)C(=O)CCCC(=O)O	none
O=C(c1ccc(S(=O)(=O)c2cccc(Cl)c2)c([N+](=O)[O-])c1)N1CCN(c2ccccn2)CC1	Pf growth 96h inconclusive, Pf growth 48h inconclusive, CHX counter 22 (no result: NS1 function inh)
COc1ccccc1NC(=O)c1csc2c1CCC(C)C2 (stereo unspecified)	Pf growth 96h inconclusive, CHX counter 51, Shiga toxin inh 67
Cc1cccc(N(CC(=O)NCc2ccc3c(c2)OCO3)C(=O)CCC(=O)Nc2ccccn2)c1C	Pf growth 48h 5.86µM (no result: Pf growth 96h)
CCCNC(=O)c1nn2cc(Br)cnc2c1Cl	none (no result: NS1 function inh)
COc1ccccc1NC(=O)CC1Nc2ccccc2NC1=O (stereo unspecified)	Pf growth 48h 3.7µM (no result: Pf growth 96h)
Cc1ccccc1OCC(O)CN1CCN(CC(O)COc2ccccc2C)CC1 (stereo unspecified)	Pf growth 96h 1.5µM, Pf growth 48h inconclusive (no result: NS1 function inh)
CCOC(=O)c1nc(N/N=C/c2ccccc2)sc1Br	Pf growth 96h inconclusive, CHX counter 13
N#Cc1ccc(NC(=O)Cn2cnc([N+](=O)[O-])c2)cc1	Pf growth 96h 12µM
COc1ccc(N(C(C)C(=O)Nc2cccnc2)S(C)(=O)=O)cc1 (stereo unspecified)	none
COc1cc(/C=N/c2oc(-c3ccccc3)cc2C#N)ccc1O	CHX counter 19.3
CCOc1cc(/C=N/NC(N)=S)cc(Br)c1OCc1ccccc1C	Pf growth 48h 13.1µM (no result: Pf growth 96h)
O=C(COC(=O)CNC(=O)c1ccc(Cl)cc1Cl)NC(=O)NC1CCCCC1	Pf growth 48h inconclusive (no result: NS1 function inh, CHX counter, Shiga toxin inh)
COc1ccc(NC(=O)CN2CCN(C(=O)N3CCOCC3)CC2)cc1	Pf growth 96h 2.3µM
COc1ccc(-c2cccc(-c3cc(=O)oc4cc(OC)c(OC)c(OC)c34)c2)cc1	none (no result: NS1 function inh, Pf growth 96h, Pf growth 48h)
COc1cc(NC(=O)C(C)C)ccc1NC(=O)c1ccco1	CHX counter 58.3
O=C(CSCc1ccc(Cl)cc1)Nc1cc([N+](=O)[O-])ccc1O	Pf growth 48h inconclusive, Shiga toxin inh 46
Cc1ccc(/C=N/NC(=O)c2ccc3ccccc3c2)s1	CHX counter 28, Shiga toxin inh 47
CC(C)Cn1c(N)c(/C=N/NC(=O)c2ccc(Cl)cc2)c(=O)n(C)c1=O	none
N#Cc1cccc(C(c2nnnn2C2CCCC2)N2CCC(Cc3ccccc3)CC2)c1 (stereo unspecified)	Pf growth 48h 5.22µM
CC(C)(C)NC(=O)C(OC(=O)c1cccs1)c1ccccc1 (stereo unspecified)	CHX counter 22
O=C(NCc1ccc(F)cc1)c1ccncc1	Pf growth 96h 6.57µM
CCOc1ccc(-n2cnnn2)cc1S(=O)(=O)NCc1ccccc1	none
COc1ccc(C(=O)C2CCCN(C(=O)c3ccoc3C)C2)cc1F (stereo unspecified)	Pf growth 96h inconclusive, Pf growth 48h inconclusive
O=S(=O)(c1ccccc1Cl)N1CCC(Cc2ccccc2)CC1	Pf growth 96h inconclusive
Cc1cc(C)cc(N(CC(=O)NC(C)(C)C)C(=O)CCC(=O)Nc2ccccn2)c1	Pf growth 96h 10.4µM
O=C(CCc1nnc(CCCCc2ccccc2)o1)NCCN1CCCCC1=O	none
CCCCCn1c(=O)[nH]c2cc(C(=O)N3CCN(CC)CC3)ccc2c1=O	Pf growth 96h inconclusive (no result: Pf growth 48h)
Cc1cc(C)cc(N(CC(=O)NCc2ccc(F)cc2)C(=O)CCC(=O)Nc2ccccn2)c1	NS1 function inh inconclusive, Pf growth 48h 13.1µM
COC(=O)c1c(C)[nH]c(C=Nc2ccc(OC)cc2)c1C	none
CCC(=O)NC1=C(Nc2ccc(N)cc2)C(=O)c2ccccc2C1=O	Pf growth 96h inconclusive, Pf growth 48h inconclusive, CHX counter 27, Shiga toxin inh 96
O=C(Nc1ccc2c(c1)CCC2)c1cc(S(=O)(=O)N2CCN(c3ccccc3)CC2)ccc1Cl	Pf growth 48h inconclusive (no result: Pf growth 96h)
